In the supplement of paper PMC6555819:

Tested on: LXRa homodimer (NR concentration 270 nM)
Test: PBM binding z-score (relative to random genomic background probes); higher = stronger binding; sequences stand for … in GC…GCGATTGACAGCGTAGAATGAAGG
Method in brief: (§1)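 Random background probes are the reference for binding z-scores. These scores derive from regression-normalized fluorescence on custom Agilent 4×180K protein-binding microarrays incubated 1 h with ligand-free nuclear receptor dimers. Binding was detected with antibodies against each partner (one per run).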

Sequence | PBM binding z-score
TGTCAAAGTTCAAAGGTAATGTAAGTATCCACAC | 4.51
GCTTGTAGATCTAGGTTAAGAAAGACTAAGCTAA | -0.5
TCTAGTTGGTCACGGAGGTCACATACGACGGGTA | 2.47
TGAATGAGGTTAAAGATCAGCGAACGTGGCGTCG | -0.568
TCTTGTACATCAATAGAGGTTAAGAAAGTGCGCT | 0.473
GGAACGCGGGCAAGTTGATAGCAGAGTTTGATGG | -0.597
AGTCAAAGTTCAGGACGAGGTAACGGAAAGCACG | 0.925
ACAGACAGGTGAGAGAAGGTAACTCAGCTGGACG | -0.413
TCATATAGGTAAATGCTAGGGGAAAGTCCGATCT | 0.455
CCTTACGGGTCACTCCAGGTTATTGCATCGGAGT | 2.75
GCAGACAGGAGAAACGCAGGTAACTCAGGGTGGC | -0.471
CCGAGTACGTTATGGGGCATTCAGGCAACGGTGA | -0.712
TCGAGTAGGCTAGTCGGGGCATTCAGCCAACATA | -0.763
CCAGACAGGTGAAAGGTAACTCAGTCTGGTACGC | -0.121
CTCGAAAGGTCGGTTGAGGTGAGGATACGGATAA | -0.0492
TTACCAAGGTGAAGGTAGTTGATCCCTCTGTAGA | -0.482
CCGACCGGGGCATAAGGTTACCATAAGCCAGCCC | -0.254
CATACAGGGTCAGCTCGGCCAGAGTAGGGACGGC | -0.117
ACTTGTTGGTCAGCTGAGGTCACACACAATTCGG | 2.13
CCTGCTAGGTAATGGTCAGCTAATCTACAGTATG | -0.575

Sequence | PBM binding z-score
CGTCCAGGGTCATAGGAGGTCAGTGAAGACAGAT | 2.83
CCTTACGGTTCACTCCAGGTTATAGCATCGGAGT | 2.54
AGTCAGAGTTCAGGACGAGGTAACGTAAAGCACG | 0.881
TCAGACAGGCGAAGGTAACTCAGGTACGCAGTCG | -0.549
CGCCCAAGGTCAGAGAGGTCAGTGAATGCCGAGT | 3.24
GCATATAGGTAATACAAAGTGAAAGTCCGATTGT | -0.219
CGAACTAGATCATCCAGGACAGTGAATACATTGA | 0.195
CTACCAAGGTGAACAAGGTGGTTGATTACTATTC | -0.231
ACATACGGGTCAACGAGGTTATAGCACGCGTATA | 0.827
CGTCCAAGGTCAAGGTCAGTAAAAGAGACTCGAA | 1.22
GCGACTGGGGCATCAGCAGGTAACCATAACTTAA | -0.127
ATATGTAGATTAGCTGGGGTCATTCAGACTAGGC | 1.55
ACTAGTTGGTCAGCTGAGGTCCCACACAATTCGG | -0.16
AGAGTGAGGTTATACGTAGATCAGGGAAGAAAGT | 0.433
GCTAGCAGGCCATTTGGGGCACTCAATGACGGGC | -0.424
GCTAGTTGGTCAGGAAAAGGTCACACACCGGTCG | 3.43
CCGACTGGGGCATAAGGTTACCACAAGCCAGCCC | -0.388
ACTAGTTGGTCAGCAGAGGTCACACACAATTCGG | 4.06
TCTTGTAGATCAAAGGTTAAAAAAGCCGAAGCCT | 0.549
CCGACTGGTGCATAAGGTTACCATAAGCCAGCCC | 0.0222

Tested on: LXRb:RXRa (NR concentration 270 nM, RXRa partner concentration 90 nM)
Test: as above
Method in brief: as §1

Sequence | PBM binding z-score
TGTCAAAGTTCAAAGGTAATGTAAGTATCCACAC | 4.31
GCTTGTAGATCTAGGTTAAGAAAGACTAAGCTAA | -0.166
TCTAGTTGGTCACGGAGGTCACATACGACGGGTA | 3.46
TGAATGAGGTTAAAGATCAGCGAACGTGGCGTCG | 1.62
TCTTGTACATCAATAGAGGTTAAGAAAGTGCGCT | 1.79
GGAACGCGGGCAAGTTGATAGCAGAGTTTGATGG | -1.24
AGTCAAAGTTCAGGACGAGGTAACGGAAAGCACG | 1.77
ACAGACAGGTGAGAGAAGGTAACTCAGCTGGACG | -0.366
TCATATAGGTAAATGCTAGGGGAAAGTCCGATCT | 0.865
CCTTACGGGTCACTCCAGGTTATTGCATCGGAGT | 5.48
GCAGACAGGAGAAACGCAGGTAACTCAGGGTGGC | -0.777
CCGAGTACGTTATGGGGCATTCAGGCAACGGTGA | -0.213
TCGAGTAGGCTAGTCGGGGCATTCAGCCAACATA | -0.579
CCAGACAGGTGAAAGGTAACTCAGTCTGGTACGC | 1.01
CTCGAAAGGTCGGTTGAGGTGAGGATACGGATAA | 1.43
TTACCAAGGTGAAGGTAGTTGATCCCTCTGTAGA | 0.307
CCGACCGGGGCATAAGGTTACCATAAGCCAGCCC | 0.72
CATACAGGGTCAGCTCGGCCAGAGTAGGGACGGC | 2.06
ACTTGTTGGTCAGCTGAGGTCACACACAATTCGG | 3.51
CCTGCTAGGTAATGGTCAGCTAATCTACAGTATG | -0.764

Sequence | PBM binding z-score
CGTCCAGGGTCATAGGAGGTCAGTGAAGACAGAT | 6.26
CCTTACGGTTCACTCCAGGTTATAGCATCGGAGT | 3.58
AGTCAGAGTTCAGGACGAGGTAACGTAAAGCACG | 1.82
TCAGACAGGCGAAGGTAACTCAGGTACGCAGTCG | 0.255
CGCCCAAGGTCAGAGAGGTCAGTGAATGCCGAGT | 4.24
GCATATAGGTAATACAAAGTGAAAGTCCGATTGT | -0.304
CGAACTAGATCATCCAGGACAGTGAATACATTGA | -0.18
CTACCAAGGTGAACAAGGTGGTTGATTACTATTC | 0.391
ACATACGGGTCAACGAGGTTATAGCACGCGTATA | 3.97
CGTCCAAGGTCAAGGTCAGTAAAAGAGACTCGAA | 4.68
GCGACTGGGGCATCAGCAGGTAACCATAACTTAA | 0.0489
ATATGTAGATTAGCTGGGGTCATTCAGACTAGGC | 4.27
ACTAGTTGGTCAGCTGAGGTCCCACACAATTCGG | -0.219
AGAGTGAGGTTATACGTAGATCAGGGAAGAAAGT | 2.06
GCTAGCAGGCCATTTGGGGCACTCAATGACGGGC | -0.753
GCTAGTTGGTCAGGAAAAGGTCACACACCGGTCG | 3.75
CCGACTGGGGCATAAGGTTACCACAAGCCAGCCC | 0.812
ACTAGTTGGTCAGCAGAGGTCACACACAATTCGG | 4.34
TCTTGTAGATCAAAGGTTAAAAAAGCCGAAGCCT | 2.44
CCGACTGGTGCATAAGGTTACCATAAGCCAGCCC | 0.722
